# Test results reported in PubChem BioAssay.
# A number with no mark means an inactive call. The list shows a part of the results. The source made the active and inactive calls.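 Rule for the calls, unless noted: active = mean inhibition above the solvent-only control wells' mean plus 3 SD (cut at about 22% in these data); inactive = the rest.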
# Key:
# [1] = system: transactivating tegument protein VP16 (Human herpesvirus 1); test: compounds suppressing VP16-driven luciferase signal – cell-based, luminescence, single concentration, counter-screen for SRC2 inhibitor project (AID 652007; in the data active = inhibition above about 36%); conditions: cell-based VP16 transactivation luciferase reporter, at 8.9 µM, hits give high values
# [2] = reduced OD of V66 E. coli with T4 gene 2 phage – absorbance, RecBCD inhibitor project, confirmation (AID 651982;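 active = mean inhibition over triplicates exceeding the hit threshold derived in the original primary screen, cut at about 11% in these data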); conditions: E. coli V66 + T4 2- phage, growth OD; at 11.9 µM; hits give high values
# [3] = bacterial growth inhibition – absorbance, high throughput, counter-screen for RecBCD inhibitor project (AID 651983; in the data active = inhibition above about 20%;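 note: E. coli strain V66 grown with compound alone and no phage infection; 0% = bacteria with DMSO vehicle only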); conditions: E. coli viability, absorbance (OD) growth; at 11.9 µM; hits give high values
# [4] = reduced optical density, T4-challenged addAB+ bacteria – absorbance, E. coli V3065, T4 phage, counter-screen for RecBCD inhibitor project, confirmation (AID 651984);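 note: higher means less bacterial growth from phage killing when AddAB is blocked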; conditions: E. coli expressing H. pylori AddAB + T4 phage, OD growth; at 11.9 µM; hits give high values; gene 2 mutant T4, recBCD-deleted host
# [5] = StAR promoter reporter inhibitors, counter-screen for LRH-1 inverse agonist project, cell-based, luminescence, high throughput (AID 651611; in the data active = inhibition above about 28%); conditions: StAR promoter luciferase reporter counterscreen, at 3.6 µM, hits give high values
# [6] = target: Nuclear receptor subfamily 5 group A member 2 (Homo sapiens) (UniProt O00482); test: NR5A2 activity suppression in reporter cells – cell-based, luminescence, confirmation (AID 651613; in the data active = inhibition above about 42%;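 note: HEK293T cells co-transfected with LRH-1 and StAR promoter luciferase reporter; 0% = vehicle wells and 100% = parental cells lacking receptor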); conditions: cell-based LRH-1 luciferase reporter, inverse agonism; at 3.6 µM; hits give high values
# Chain of Nuclear receptor subfamily 5 group A member 2 (Homo sapiens) (O00482 whole entry, looked up): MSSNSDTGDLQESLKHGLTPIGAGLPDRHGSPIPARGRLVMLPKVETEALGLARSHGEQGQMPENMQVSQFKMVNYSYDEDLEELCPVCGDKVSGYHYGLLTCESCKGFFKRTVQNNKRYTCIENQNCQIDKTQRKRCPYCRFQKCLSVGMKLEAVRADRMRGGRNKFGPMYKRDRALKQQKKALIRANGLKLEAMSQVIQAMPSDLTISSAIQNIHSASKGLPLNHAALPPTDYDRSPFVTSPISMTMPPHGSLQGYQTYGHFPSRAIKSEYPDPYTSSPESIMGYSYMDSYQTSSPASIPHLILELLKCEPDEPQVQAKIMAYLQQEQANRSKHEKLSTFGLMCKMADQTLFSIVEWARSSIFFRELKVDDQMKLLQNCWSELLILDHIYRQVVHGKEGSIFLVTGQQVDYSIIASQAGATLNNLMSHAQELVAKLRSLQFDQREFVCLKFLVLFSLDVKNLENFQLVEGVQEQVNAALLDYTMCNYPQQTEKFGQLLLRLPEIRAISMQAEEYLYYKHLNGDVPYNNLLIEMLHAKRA
# [7] = target: Steroidogenic factor 1 (Homo sapiens) (UniProt Q13285); test: inverse agonism at SF1 nuclear receptor – cell-based, luminescence, high throughput, counter-screen for LRH-1 inverse agonist project (AID 651614; in the data active = inhibition above about 44%;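 note: cells cotransfected with StAR promoter reporter and SF1 expression vector; 0% = vehicle on cells with receptor and 100% = vehicle on cells lacking receptor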); conditions: cell-based SF1 luciferase reporter, at 3.6 µM, hits give high values
# Chain of Steroidogenic factor 1 (Homo sapiens) (Q13285 whole entry, looked up, the tested form may be a part): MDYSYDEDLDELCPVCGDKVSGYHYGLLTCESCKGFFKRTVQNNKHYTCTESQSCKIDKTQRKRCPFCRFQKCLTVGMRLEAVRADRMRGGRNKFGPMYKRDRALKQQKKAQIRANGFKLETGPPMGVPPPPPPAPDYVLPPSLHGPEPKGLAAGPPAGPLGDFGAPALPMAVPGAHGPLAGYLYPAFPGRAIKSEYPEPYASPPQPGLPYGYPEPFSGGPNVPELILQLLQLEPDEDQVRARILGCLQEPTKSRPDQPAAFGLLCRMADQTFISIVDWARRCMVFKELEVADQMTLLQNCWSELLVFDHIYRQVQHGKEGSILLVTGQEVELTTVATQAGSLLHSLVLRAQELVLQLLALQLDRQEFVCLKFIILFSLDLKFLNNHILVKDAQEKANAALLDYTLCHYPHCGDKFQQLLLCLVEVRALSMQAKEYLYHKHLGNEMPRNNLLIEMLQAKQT
# [8] = compounds suppressing VP16-driven luciferase signal – cell-based, luminescence, high throughput, counter-screen for LRH-1 inverse agonist project (AID 651615; in the data active = inhibition above about 33%); conditions: Gal4-VP16 luciferase reporter cells, at 3.6 µM, hits give high values
# [9] = VP16-driven transactivation reporter suppression – cell-based, luminescence, HEK293, counter-screen for COUP-TFII antagonist project (AID 687007; in the data active = inhibition above about 13%); conditions: HEK293 Gal4-VP16 luciferase reporter, at 8.5 µM, hits give high values
# [10] = target: COUP transcription factor 2 (Homo sapiens) (UniProt P24468); test: retest of COUP-TFII reporter suppressors – cell-based, luciferase reporter, HEK293, triplicate, confirmation (AID 687008;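 active = mean inhibition over three repeats above a set limit taken from the earlier primary screen, cut at about 38% in these data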;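 note: 100% = cells given the luciferase reporter alone without the COUP-TF2 vector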); conditions: HEK293 NGFI-A luciferase reporter, luminescence; at 8.5 µM; hits give high values
# Chain of COUP transcription factor 2 (Homo sapiens) (P24468 whole entry, looked up, the tested form may be a part): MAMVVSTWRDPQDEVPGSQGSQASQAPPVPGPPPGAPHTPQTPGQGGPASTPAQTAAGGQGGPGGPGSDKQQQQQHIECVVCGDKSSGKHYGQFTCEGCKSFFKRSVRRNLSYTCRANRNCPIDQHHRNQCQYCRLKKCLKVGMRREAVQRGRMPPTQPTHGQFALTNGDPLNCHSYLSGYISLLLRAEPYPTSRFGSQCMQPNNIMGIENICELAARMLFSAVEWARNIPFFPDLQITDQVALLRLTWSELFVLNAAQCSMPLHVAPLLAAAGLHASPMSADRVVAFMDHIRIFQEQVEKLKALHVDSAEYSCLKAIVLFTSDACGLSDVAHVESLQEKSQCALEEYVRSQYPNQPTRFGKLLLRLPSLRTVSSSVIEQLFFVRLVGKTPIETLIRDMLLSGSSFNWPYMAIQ
# [11] = target: Nuclear receptor coactivator 2 (Homo sapiens) (UniProt Q15596); test: inhibition of GAL4-SRC2 driven luciferase expression – cell-based, luminescence, HEK293, triplicate, confirmation (AID 652008;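 active = mean inhibition above 46.5%, the solvent-only control mean plus 3 SD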;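 note: 0% = DMSO-treated cells and 100% = Gossypol at 36 µM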); conditions: HEK293 GAL4-SRC2 luciferase reporter, at 8.9 µM, hits give high values
# Chain of Nuclear receptor coactivator 2 (Homo sapiens) (Q15596 whole entry, looked up, the tested form may be a part): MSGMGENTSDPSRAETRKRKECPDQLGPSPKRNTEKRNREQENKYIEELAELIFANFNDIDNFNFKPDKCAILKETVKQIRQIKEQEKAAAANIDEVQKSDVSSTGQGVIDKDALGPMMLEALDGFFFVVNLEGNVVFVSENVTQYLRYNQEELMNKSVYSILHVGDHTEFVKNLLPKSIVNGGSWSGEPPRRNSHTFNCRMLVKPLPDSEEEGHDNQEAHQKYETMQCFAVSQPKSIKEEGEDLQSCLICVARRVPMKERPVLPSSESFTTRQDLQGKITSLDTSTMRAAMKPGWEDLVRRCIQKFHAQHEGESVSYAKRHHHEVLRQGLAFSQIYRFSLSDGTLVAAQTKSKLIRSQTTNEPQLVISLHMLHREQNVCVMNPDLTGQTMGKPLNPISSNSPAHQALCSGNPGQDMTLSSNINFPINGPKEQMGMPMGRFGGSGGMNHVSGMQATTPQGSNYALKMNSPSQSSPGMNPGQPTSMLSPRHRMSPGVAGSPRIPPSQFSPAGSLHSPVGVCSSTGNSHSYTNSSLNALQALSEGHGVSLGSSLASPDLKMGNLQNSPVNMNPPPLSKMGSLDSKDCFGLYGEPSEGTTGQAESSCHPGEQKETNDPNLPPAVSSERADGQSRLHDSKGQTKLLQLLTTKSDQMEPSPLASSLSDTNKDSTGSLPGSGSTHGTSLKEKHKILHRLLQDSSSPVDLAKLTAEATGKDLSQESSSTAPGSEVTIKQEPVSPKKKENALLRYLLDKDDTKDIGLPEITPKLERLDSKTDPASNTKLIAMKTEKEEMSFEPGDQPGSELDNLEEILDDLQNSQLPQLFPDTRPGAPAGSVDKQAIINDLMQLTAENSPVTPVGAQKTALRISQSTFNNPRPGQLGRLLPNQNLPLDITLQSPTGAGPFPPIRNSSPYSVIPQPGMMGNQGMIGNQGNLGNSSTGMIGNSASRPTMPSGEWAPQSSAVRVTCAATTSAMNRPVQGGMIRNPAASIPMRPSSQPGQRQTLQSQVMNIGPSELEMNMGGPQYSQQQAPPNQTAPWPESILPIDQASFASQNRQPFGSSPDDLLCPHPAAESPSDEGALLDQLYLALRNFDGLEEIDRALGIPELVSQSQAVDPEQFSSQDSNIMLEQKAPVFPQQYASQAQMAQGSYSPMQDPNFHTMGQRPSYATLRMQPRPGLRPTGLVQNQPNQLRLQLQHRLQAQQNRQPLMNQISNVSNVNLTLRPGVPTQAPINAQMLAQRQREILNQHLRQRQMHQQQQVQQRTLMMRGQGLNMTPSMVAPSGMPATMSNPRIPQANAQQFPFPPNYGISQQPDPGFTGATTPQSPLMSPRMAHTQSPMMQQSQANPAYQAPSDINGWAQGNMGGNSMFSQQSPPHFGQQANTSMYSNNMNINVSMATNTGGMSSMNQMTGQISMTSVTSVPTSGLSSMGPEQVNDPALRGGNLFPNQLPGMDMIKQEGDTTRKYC
compound,measurement,setting,value
CN(C)c1ccnc2sc(C(N)=O)c(N)c12,inhibition,[1],-0.64%
CC(=O)NC(c1cccs1)c1cc(Br)c2cccnc2c1O (centres undefined),inhibition,[2],10.7%
same,inhibition,[3],16.4%
same,inhibition,[4],16.1%
CCc1cc(-c2nnn(CCC3COCCO3)c2CC)ccc1-c1cn(Cc2ccc3ccccc3c2)nn1 (centres undefined),inhibition,[5],0.97%
same,inhibition,[6],34.7%
same,inhibition,[7],42.3%
same,inhibition,[8],39.4% (active)
same,inhibition,[9],-21.8%
same,inhibition,[10],42% (active)
CCn1cc(C(=O)NCCO)c(=O)c2cc(F)c(N3CCN(C)CC3)cc21,inhibition,[2],103% (active)
same,inhibition,[3],104% (active)
same,inhibition,[4],104% (active)
CCN1CCN(c2nc(Nc3cc(OC)ccc3OC)nc(Nc3cc(OC)ccc3OC)n2)CC1,inhibition,[2],-0.69%
same,inhibition,[3],-0.86%
same,inhibition,[4],-2.43%
COc1ccc(-c2nc3c([nH]2)c(=O)n(C)c(=O)n3C)c(OC)c1,inhibition,[6],24.5%
same,inhibition,[7],12.7%
Cn1cc(C(=O)c2ccc(Cl)cc2)cc1-c1nc2ccccc2n1C,inhibition,[6],51.9% (active)
same,inhibition,[7],49.8% (active)
CC(C)(C)C(=O)/C(=C\c1cccc([N+](=O)[O-])c1)n1cncn1,inhibition,[5],84.9% (active)
same,inhibition,[8],85% (active)
C=CCn1c(=O)c(C(=O)NCc2ccc3c(c2)OCO3)c(O)c2ccccc21,inhibition,[2],4.97%
same,inhibition,[3],6.78%
same,inhibition,[4],6.71%
CC1(C(=O)NS(=O)(=O)c2ccccc2)CCN1C(=O)C/C=C/c1ccccc1 (centres undefined),inhibition,[2],-4.38%
same,inhibition,[3],-3.55%
same,inhibition,[4],-0.33%
S=C(NCC1COc2ccccc2O1)Nc1ccc(Br)cc1 (centres undefined),inhibition,[2],4.21%
same,inhibition,[3],5.21%
same,inhibition,[4],6.67%
CNC(=O)c1cc(Oc2ccc(NC(=O)Nc3ccc(Cl)c(C(F)(F)F)c3)cc2)ccn1,inhibition,[6],63.7% (active)
same,inhibition,[7],69% (active)
same,inhibition,[1],29.9%
same,inhibition,[11],58.7% (active)
COc1cccc(C(O)c2ncc(-c3ccc4ccccc4c3)[nH]2)c1 (centres undefined),inhibition,[2],7.6%
same,inhibition,[3],10.9%
same,inhibition,[4],13.4%
CC1=C(C/C=C(\C)CCCC(C)CCCC(C)CCCC(C)C)C(=O)c2ccccc2C1=O (centres undefined),inhibition,[2],0.32%
same,inhibition,[3],0.53%
same,inhibition,[4],-1.36%
Cc1ccc(-c2cnc(C(O)c3cc(Cl)cc(Cl)c3)[nH]2)cc1 (centres undefined),inhibition,[2],12.2% (active)
same,inhibition,[3],16.9%
same,inhibition,[4],16.9%
CCNC(=S)N(CCc1c(C)[nH]c2ccc(C)cc12)Cc1ccco1,inhibition,[2],-0.28%
same,inhibition,[3],-0.24%
same,inhibition,[4],-0.97%
COc1ccc(/C=C/c2nc3ccccc3c(=O)o2)cc1,inhibition,[5],38.6% (active)
same,inhibition,[6],-49.3%
same,inhibition,[7],37.2%
same,inhibition,[8],-63%
same,inhibition,[1],38.4% (active)
same,inhibition,[11],84.3% (active)
CN(C)c1ccc2nc3ccc(=[N+](C)C)cc-3sc2c1,inhibition,[6],59.9% (active)
same,inhibition,[7],66.7% (active)
same,inhibition,[8],52.9% (active)
CCN1CCN(C(=O)N[C@@H](C(=O)N[C@@H]2C(=O)N3C(C(=O)O)=C(CSc4nnnn4C)CS[C@H]23)c2ccc(O)cc2)C(=O)C1=O,inhibition,[2],99.8% (active)
same,inhibition,[3],101% (active)
same,inhibition,[4],3.42%
CC(C)(C)C(=O)Nc1c(Br)c(C2CC2)nn1-c1ccccc1,inhibition,[2],-0.86%
same,inhibition,[3],-0.19%
same,inhibition,[4],0.42%
CCC(C(=O)NCc1ccccc1)n1c(CSCCOc2ccccc2)nc2ccccc21 (centres undefined),inhibition,[5],21.1%
same,inhibition,[6],21.6%
same,inhibition,[7],25.1%
same,inhibition,[8],29%
same,inhibition,[1],19.5%
same,inhibition,[11],78.3% (active)
CCOc1ccc(-c2cc(CCCC(=O)Nc3cccc(OC)c3)no2)cc1,inhibition,[5],40.6% (active)
same,inhibition,[6],40.9%
same,inhibition,[7],48.5% (active)
same,inhibition,[8],6.33%
same,inhibition,[1],36.8% (active)
same,inhibition,[11],58.9% (active)
O=C(Nc1ccc(Br)cn1)C1CCN(S(=O)(=O)c2cccs2)CC1,inhibition,[5],13.5%
same,inhibition,[6],48.4% (active)
same,inhibition,[7],50.2% (active)
same,inhibition,[8],45.3% (active)
same,inhibition,[9],13.1% (active)
same,inhibition,[10],48.2% (active)
Cc1ccc(NC(=O)Nc2nnc(-c3ccncc3)s2)cc1,inhibition,[2],2.33%
same,inhibition,[3],3.97%
same,inhibition,[4],9.8%
O=C(N/N=C/c1ccc([N+](=O)[O-])s1)c1cccnc1,inhibition,[5],13.9%
same,inhibition,[8],7.08%
CC(C)(C)C(=O)/C(=C/c1cccc([N+](=O)[O-])c1)n1cncn1,inhibition,[5],87.2% (active)
same,inhibition,[8],83.7% (active)
O=C1c2ccccc2C2=Nc3ccccc3SC(c3ccccc3F)C12 (centres undefined),inhibition,[2],8.51%
same,inhibition,[3],8.52%
same,inhibition,[4],3.38%
COc1cccc(N2CCN(CC(=O)Nc3ccc(-n4cnnn4)cc3)CC2)c1,inhibition,[7],48.9% (active)
O=C(N/N=C/c1ccc([N+](=O)[O-])o1)c1ccc(O)cc1,inhibition,[6],78.3% (active)
same,inhibition,[7],69% (active)
NC1=NC(=O)C(Cc2cccc(Cl)c2Cl)S1 (centres undefined),inhibition,[2],0.33%
same,inhibition,[3],0.21%
same,inhibition,[4],-2.48%
CCCCC(=O)NC(c1ccc(OC)c(OC)c1)c1ccc2cccnc2c1O (centres undefined),inhibition,[2],13.9% (active)
same,inhibition,[3],17.6%
same,inhibition,[4],25.8% (active)
COc1ccc(/C=C/C(=O)O)cc1O,inhibition,[5],1.72%
same,inhibition,[8],2.63%
CN(C)C(=O)c1cccc(COc2ccc(N3C(N)=NC(N)=NC3(C)C)cc2Cl)c1,inhibition,[6],42.1% (active)
same,inhibition,[7],39.9%
O=C(NCCc1c[nH]c2ccccc12)c1ccc([N+](=O)[O-])o1,inhibition,[5],15.7%
same,inhibition,[6],62.6% (active)
same,inhibition,[7],59.7% (active)
same,inhibition,[8],21.7%
same,inhibition,[1],2.92%
same,inhibition,[11],15.3%
C=CCNC(=O)CSc1nc2sc(C)c(C)c2c(=O)[nH]1,inhibition,[2],-1.59%
same,inhibition,[3],-0.91%
same,inhibition,[4],-2.04%
CC(N)C(=O)NC(CO)C(O)C(N)C=O (centres undefined),inhibition,[6],56.3% (active)
same,inhibition,[7],55.5% (active)
